A short description of test [1]: qHTS assay for small molecule agonists of the p53 signaling pathway (AID 651631; calls by dose curve; also: nearly all actives have a fitted effect of over 15% in size). The essentials: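 HCT-116 p53RE-bla reporter line, 16 h compound treatment at 37 °C, then fluorescence after 2 h with B/G FRET substrate.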
(In general: qHTS replaces the single test concentration by a dilution series.)

Test [2] is described as follows: qHTS assay for small molecules that induce genotoxicity in human embryonic kidney cells expressing luciferase-tagged ATAD5 (AID 651632). Also: nearly all actives have a fitted effect of over 15% in size. The essentials:
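Concentration-response screen for ATAD5 upregulation in HEK293T luciferase reporter cells; 16 hr treatment at 37C, then luminescence after 30 min with Amplite at room temperature.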

The nature of test [3]: qHTS assay for small molecule disruptors of the mitochondrial membrane potential - cell viability (AID 720634; calls by dose curve;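 also: human HepG2 liver cancer cells; series mostly up to about 83 µM; nearly all actives have a fitted effect of over 20% in size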). In a few lines: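 In this qHTS format, HepG2 cells plated overnight were pinned with compound, incubated 1 hr, and assayed for ATP luminescence with CellTiter-Glo after m-MPI dye addition.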
A short description of test [4]: qHTS assay for small molecule disruptors of the mitochondrial membrane potential (AID 720635). Also: potency is read from the fitted curve at half-maximal effect. The essentials:
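HepG2 cells exposed to compound 1 hr at 37C, then Mito-MPS dye 30 min. Ratio read of aggregate (540/590 nm) versus monomer (490/535 nm) fluorescence.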

Test [5] can be described thus: qHTS assay to test for compound auto fluorescence at 590 nm (red) in HepG2 cells (AID 720674). In a few lines: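 Seeding: 2,000 HepG2 cells/well, MEM/10% FBS, overnight 37 C. Dosing: compound vs DMSO. Incubation: 1 hr, 37 C, 5% CO2. Read: fluorescence 540 ex/590 em, Rose Bengal sodium as red reference.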
Test [6] in a line: qHTS assay to test for compound auto fluorescence at 535 nm (green) in HepG2 cells (AID 720675).
Test [7] is described as follows: qHTS assay to test for compound auto fluorescence at 460 nm (blue) in HEK293 cells (AID 720678). In a few lines: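 Intrinsic compound fluorescence is recorded in live HEK293 cultures after overnight incubation at 37C, 5% CO2, using excitation 405 nm and emission 460 nm. Values are referenced to triamterene.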
Test [8] can be described thus: qHTS assay to test for compound auto fluorescence at 590 nm (red) in HEK293 cells (AID 720679). In a few lines:
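Red autofluorescence, HEK293 cells: 2,000 cells/well; attach 4-5 hr 37C; add 23 nL cpd or DMSO; incubate o/n 37C 5% CO2; read Ex540/Em590; Rose Bengal sodium reference.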

Test [9] in a line: qHTS assay to test for compound auto fluorescence at 535 nm (green) in HEK293 cells (AID 720680).
A short description of test [10]: qHTS assay to test for compound auto fluorescence at 460 nm (blue) in HEK293 cell free culture (AID 720681). The essentials: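 Compounds were added to cell-free DMEM with 10% FBS and fluorescence read directly. The blue channel used 405 nm excitation and 460 nm emission, with triamterene as the reference fluorophore.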
Test [11] can be described thus: qHTS assay to test for compound auto fluorescence at 535 nm (green) in HEK293 cell free culture (AID 720682). In a few lines: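 Steps: dispense DMEM/10% FBS into empty wells; pin in compound or DMSO; measure fluorescence at 485/535 nm. Values are fluorescein equivalents.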
A short description of test [12]: qHTS assay to test for compound auto fluorescence at 590 nm (red) in HEK293 cell free culture (AID 720683). In a few lines:
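Cell-free wells of DMEM with 10% FBS received compound, and intrinsic fluorescence was read at excitation/emission 540/590 nm. Values expressed as equivalence to Rose Bengal sodium.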

Test [13] is described as follows: qHTS assay to test for compound auto fluorescence at 590 nm (red) in HepG2 cell free culture (AID 720684). In a few lines:
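Auto fluorescence equivalency versus Rose Bengal sodium, red channel Ex/Em 540/590 nm; compounds in cell-free MEM/10% FBS; DMSO vehicle control.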

Test [14] is described as follows: qHTS assay to test for compound auto fluorescence at 460 nm (blue) in HepG2 cell free culture (AID 720685). In a few lines:
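Cell-free plates of MEM plus 10% FBS received 23 nL compound or DMSO vehicle; blue-channel (405/460 nm) intensity scored against triamterene as reference fluorophore.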

A short description of test [15]: qHTS assay to test for compound auto fluorescence at 535 nm (green) in HepG2 cell free culture (AID 720686).
Test [16] is described as follows: qHTS assay to test for compound auto fluorescence at 460 nm (blue) in HepG2 cells (AID 720687). The essentials:
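HepG2 cells in MEM with 10% FBS, attached overnight at 37 C, were exposed to compound or DMSO for 1 hr at 37 C, 5% CO2. Blue fluorescence was read at 405/460 nm, with triamterene as reference fluorophore.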

Test [17] concerns the target Glucocorticoid receptor (Homo sapiens) (UniProt P04150). The experiment in a line: qHTS assay to identify small molecule agonists of the glucocorticoid receptor (GR) signaling pathway (AID 720691; active = well fitted activation curve with a large enough effect in the signal ratio in the repeat runs, not every such curve was filed as active; the % refers to the signal ratio). In a few lines: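 Measures GR pathway activation through a GRE-beta-lactamase reporter stably integrated in HeLa cells, with 18 h compound treatment at 37 C and fluorescence detection using a FRET substrate.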

The target is the same in test [18]. Put plainly: qHTS assay to identify small molecule antagonists of the glucocorticoid receptor (GR) signaling pathway (AID 720692; active = well fitted inhibition curve with a large enough effect in the signal ratio in the repeat runs, not every such curve was filed as active; the % refers to the signal ratio). The essentials:
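Tox21 10K library screened in concentration-response for blockade of dexamethasone (5 nM final)-induced GRE-bla reporter activity in HeLa cells; 18 h treatment, fluorescence read.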

Test [19] can be described thus: qHTS assay for small molecule agonists of the p53 signaling pathway - cell viability (AID 651633; calls by dose curve;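 also: p53RE-bla HCT reporter cells with a stable beta-lactamase p53 reporter; series mostly up to about 83 µM; nearly all actives have a fitted effect of over 30% in size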). The essentials: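 p53RE-bla cells were treated with compound for 16 hours at 37 C. Cytotoxicity was then measured as CellTiter-Glo luminescence after 30 min at room temperature.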
Test [20] can be described thus: qHTS assay for small molecules that induce genotoxicity in human embryonic kidney cells expressing luciferase-tagged ATAD5 - cell viability (AID 651634; calls by dose curve; also: nearly all actives have a fitted effect of over 25% in size). The essentials:
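15.5 hr compound or vehicle exposure of HEK293T cells expressing luciferase-tagged ATAD5 at 37C; live-cell protease activity is read by fluorescence after 30 min of CellTiter-Fluor.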

A number with no mark means an inactive call. Results filed as inconclusive are left out. Activity calls are given as the source filed them. Unless noted, calls follow the shape of the dose curve; as a rule, active = well fitted curve in the direction sought with a large enough effect in the repeat runs; inconclusive = weak or mixed curves; inactive = no such curve, though single readings can be large; an effect the other way counts as inactive or inconclusive.

Chain of Glucocorticoid receptor (Homo sapiens) (P04150 whole entry, looked up): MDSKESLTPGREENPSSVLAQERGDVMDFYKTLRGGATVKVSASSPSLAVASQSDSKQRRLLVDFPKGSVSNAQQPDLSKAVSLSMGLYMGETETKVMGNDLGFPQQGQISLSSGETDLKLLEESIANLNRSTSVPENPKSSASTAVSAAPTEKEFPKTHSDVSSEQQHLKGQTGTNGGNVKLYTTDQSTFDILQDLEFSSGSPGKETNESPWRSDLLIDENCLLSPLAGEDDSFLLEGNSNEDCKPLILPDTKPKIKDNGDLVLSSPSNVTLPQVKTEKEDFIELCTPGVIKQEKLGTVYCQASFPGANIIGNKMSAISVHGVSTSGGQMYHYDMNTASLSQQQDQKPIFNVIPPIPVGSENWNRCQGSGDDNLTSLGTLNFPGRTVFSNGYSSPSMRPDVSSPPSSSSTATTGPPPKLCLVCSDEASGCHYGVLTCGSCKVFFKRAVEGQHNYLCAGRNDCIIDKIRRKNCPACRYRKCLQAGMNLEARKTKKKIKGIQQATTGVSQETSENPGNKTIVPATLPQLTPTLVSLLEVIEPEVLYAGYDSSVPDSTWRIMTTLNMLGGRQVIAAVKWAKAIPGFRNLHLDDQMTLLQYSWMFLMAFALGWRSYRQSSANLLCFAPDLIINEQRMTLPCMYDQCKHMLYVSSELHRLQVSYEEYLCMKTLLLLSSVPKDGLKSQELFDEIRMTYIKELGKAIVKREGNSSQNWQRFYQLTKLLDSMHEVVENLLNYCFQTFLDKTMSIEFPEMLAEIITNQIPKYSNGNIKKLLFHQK

Take `CC(=O)O[Si](C)(OC(C)=O)OC(C)=O`: the result in test [1], in test [2], in test [3], in test [5], in test [6] and in [7] was inactive. Moreover, the compound was classed as inactive in test [8], in test [9], in test [10], in test [11], in test [12] and in [13]. Moreover, the compound was called inactive in test [14], in test [15], in test [16] and in test [18]. For the same compound, the Potency in test [4] was 17.7 µM (active). The Potency result in test [17] is “inactive”.

As to `C=CC(=O)OCC1CCCO1` (stereo not given), the compound was called inactive in test [1], in test [2], in test [19], in [5], in [6] and in [7]. Also, the compound was classed as inactive in test [8], in [9], in [10], in test [11], in test [12] and in [13]. Besides, the result in test [14], in test [15] and in [16] was inactive.

Turning to `C=CCCCCCCCC`, the outcome in test [1], in [2], in test [3], in test [5], in test [6] and in test [7] was inactive. Besides, the result in [8], in [9], in [10], in test [11], in test [12] and in [13] was inactive. The call in [14], in [15] and in test [16] was inactive. Moreover, the Potency result in [17] was “inactive”.

As for `O=C[O][Al]([O]C=O)[O]C=O`, the result in test [1], in test [19], in [3], in test [6], in test [7] and in test [8] was inactive. Also, the compound was classed as inactive in test [9], in test [10], in test [11], in test [12], in test [13] and in test [14]. For the same compound, the compound was called inactive in [15], in [16] and in test [18]. For the same compound, the Potency result in [17] was “inactive”.

Regarding `CC(=O)CC(=O)OC(C)(C)C`, the outcome in test [1], in [2], in test [3], in [5], in test [6] and in test [7] was inactive. Further, the call in [8], in test [9], in test [10], in test [11], in test [12] and in [13] was inactive. Also, the outcome in [14], in test [15] and in test [16] was inactive. Besides, the Potency result in test [20], in test [4] and in test [17] was “inactive” in each case.

Regarding `O=C(Cl)c1ccccc1[N+](=O)[O-]`, the outcome in test [1], in test [2], in [3], in test [5], in [6] and in [7] was inactive. Besides, the call in test [8], in test [9], in test [10], in test [11], in [12] and in [13] was inactive. The result in test [14], in test [15] and in test [16] was inactive. For the same compound, the Potency result in test [20], in [4] and in test [17] was “inactive” each time.

`CC(C)OC(=O)OCOP(=O)(CO[C@H](C)Cn1cnc2c(N)ncnc21)OCOC(=O)OC(C)C`: the result in test [1], in test [2], in [3], in [5], in [6] and in [7] was inactive. For the same compound, the outcome in test [8], in test [9], in [11], in test [13], in [14] and in test [15] was inactive. Moreover, the compound was called inactive in [16]. In [4], the Potency entry was “inactive”.

For the compound `OC[C@@H](O)C(O)[C@@H](O)CO` (stereo not given in full), the result in test [1], in test [2], in test [19], in [6], in [7] and in [8] was inactive. Moreover, the compound was classed as inactive in test [9], in test [10], in [12], in test [13], in test [14] and in test [15]. For the same compound, the result in test [16] and in [18] was inactive. Further, the Potency entry in [17] is “inactive”.
